The list is not random: actives were taken first. Their share in the collection is about 21%.
Pf growth 48h: P. falciparum growth inhibition at 48 hours (one generation); P. falciparum luciferase growth in erythrocytes, 48 h; Potency, µM (top dose mostly 28.7 µM), actives largely listed as inhibitors; 310,000 tested, 5.9% active; active = well fitted inhibition curve with a large enough effect; inconclusive = small, poorly fitted or top-dose-only effect, or another doubt; inactive = no such curve, though single readings can be large or run the other way
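Erythrocytes infected with P. falciparum carrying an integrated firefly luciferase reporter (2% hematocrit, 0.1% parasitemia final) were exposed to compounds in RPMI 1640 with 0.5% Albumax at 37 C, 5% CO2. Growth inhibition was scored as reduced luminescence.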
NS1 inh: blocks influenza NS1 protein function | AID 2326 | 270,000 tested, 0.4% active | Potency, µM (series often up to 46.1 µM); also: actives are rising curves; nearly all actives have a fitted effect of over 50% in size
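Recovery from NS1-induced slow growth read by OD600 in budding yeast switched to galactose assay medium (pH 6.0, -URA) at 1:100 dilution. Compound 23 nl per well; the matching strain lacking NS1 serves as control.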
Pf growth 96h: P. falciparum growth inhibition at 96 hour, primary screen for plastid delayed-death inhibitors. 320,000 tested, 6.9% active. Potency, µM (series often up to 28.7 µM), actives largely listed as inhibitors. P. falciparum luciferase reporter growth, 96 h. AID 504834; active = well fitted inhibition curve with a large enough effect; inconclusive = small, poorly fitted or top-dose-only effect, or another doubt; inactive = no such curve, though single readings can be large or run the other way
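Erythrocytes infected with luciferase-expressing P. falciparum were dispensed at 2% hematocrit and 0.05% parasitemia (final), then incubated with compounds 96 hours at 37 C in 5% CO2. Luminescence after detection reagent addition reported growth.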
Shiga toxin inh: Shiga toxin inhibition; 290,000 tested, 9.2% active; inhibition, % at 38.7 µM; Vero cells, Shiga toxin protein synthesis inhibition reporter; AID 2315; in the data active = inhibition mostly above about 28%, no sharp cut-off; inactive = mostly below about 43%
SARS PLpro yeast: blocks SARS-CoV papain-like protease in a yeast assay. AID 485353. 330,000 tested, 0.19% active. S. cerevisiae expressing SARS-CoV PLpro, growth rescue. Potency, µM (titrated, usually from 32.9 µM), usual class: activators; also: nearly all actives have a fitted effect of over 55% in size
CHX counter: counter-screen for Shiga toxin inhibitors: cycloheximide protein synthesis inhibition; max response, %; cell reporter, cycloheximide protein synthesis inhibition counterscreen; 300,000 tested, 12% active; AID 2314; in the data active = max response mostly above about 13%, no sharp cut-off; inactive = mostly below about 14%; also: read at 38.3 µM for the half of the compounds with a filed dose
Large screens that a line does not name were inactive. Unless noted, calls follow the shape of the full dose curve.

Cc1[nH][nH]c(=O)c1C(c1c(C)[nH][nH]c1=O)c1cn(C)c2ccccc12	Pf growth 48h 10.4µM
Cc1ccc(/C=C2/SC(=S)N(CCC(=O)N3CCOCC3)C2=O)cc1	Pf growth 48h inconclusive, CHX counter 16
COc1ccccc1-c1ocnc1C(=O)Nc1ccc(N2CCOCC2)cc1N1CCOCC1	Pf growth 48h inconclusive
COc1ccc(CCNC(=S)N2CCN(S(=O)(=O)c3ccccc3)CC2)cc1	Pf growth 48h 10µM, Pf growth 96h inconclusive (no result: NS1 inh, Shiga toxin inh, CHX counter)
Cc1sc(NC(=O)c2ccccc2F)c(CN2CCCCC2C)c1C (stereo unspecified)	Shiga toxin inh 61, CHX counter 71
Cc1ccc(O)c(C(=O)c2cc(C#N)c(=O)n(C(C)c3ccccc3)c2)c1 (stereo unspecified)	Pf growth 48h 3.3µM, Pf growth 96h 5.9µM (no result: NS1 inh)
COc1ccc(-c2nc3ccccc3o2)cc1OC	Shiga toxin inh 36, CHX counter 36
CCC(O)(c1ccccc1)C(CN1CCOCC1)c1ccccc1 (stereo unspecified)	Pf growth 48h inconclusive
CCOc1ccc(-n2c(SCC(=O)Nc3ccc4c(c3)OCO4)nc3ccccc3c2=O)cc1	Pf growth 48h inconclusive
NC(=S)N=Nc1c(O)[nH]c2ccccc12	Pf growth 96h inconclusive, SARS PLpro yeast inconclusive
CNC(=S)N1CCC(c2nc3ccccc3s2)CC1	CHX counter 28
Cn1cnc2c1c(=O)n(Cc1ccc(Cl)cc1Cl)c(=O)n2C	Pf growth 96h 9.3µM (no result: Shiga toxin inh)
Cc1ccc(NC(=S)N2CCSC2c2cccs2)cc1 (stereo unspecified)	Shiga toxin inh 131.6, CHX counter 28.8 (no result: NS1 inh)
O=C1Nc2ccc(Br)cc2C1(O)Cc1ccncc1 (stereo unspecified)	none
C/C(=N/OC(=O)C1CC12CCC2)c1ccc(Br)cc1 (stereo unspecified)	Shiga toxin inh 155.8, CHX counter 68.1 (no result: NS1 inh)
Cc1nc(NC(=O)CSc2ccc(-c3nc4ccccc4[nH]3)cn2)sc1C	none
C[C@@H]([C@@H](O)c1ccccc1)N(C)C(=O)C(N)Cc1ccccc1 (stereo partly specified)	none
Cc1ccc(-c2cc(C(=O)Nc3cc(C)on3)no2)cc1	none
CCCCC(=O)Nc1ccc(NC(=O)c2cnccn2)cn1	CHX counter 25
CC1CCc2nc(/C(C#N)=C/c3cccnc3)sc2C1 (stereo unspecified)	Shiga toxin inh 145.2, CHX counter 51.5 (no result: NS1 inh)
Cc1ccc(S(=O)(=O)N2CCOCC2)cc1NC(=O)c1cccc(S(=O)(=O)N2CCCC2)c1	none
COc1ccc2oc(C(=O)N(C)Cc3ccc4c(c3)OCCO4)c(C)c2c1	none (no result: NS1 inh, Shiga toxin inh, CHX counter)
CNC(=S)N(CCc1c(C)[nH]c2ccc(OC)cc12)Cc1ccco1	Pf growth 48h inconclusive, Pf growth 96h inconclusive
COc1ccc(N(CC(=O)Nc2ccccc2C(=O)NCc2ccco2)S(C)(=O)=O)cc1	Pf growth 96h inconclusive (no result: Pf growth 48h)
O=C(Nn1cnc2ccccc2c1=O)c1ccccc1F	CHX counter 11
CCN(c1ccccc1)S(=O)(=O)c1ccc(C(=O)Nc2cccc(C)n2)cc1	Pf growth 48h 9.3µM, Pf growth 96h inconclusive (no result: NS1 inh, Shiga toxin inh, CHX counter)
COc1ccc(CCNc2cc(C)nc3c(-c4ccccc4)cnn23)cc1OC	Shiga toxin inh active, CHX counter 47.8
Cc1cc(C)nc(NC(=S)Nc2cccc(F)c2)c1	Pf growth 48h inconclusive
CCc1nc(SCC(=O)Nc2nnc(CC)s2)c2c(=O)n(C)c(=O)n(C)c2n1	none
COc1ccc2c(c1)c1nc(SCC(C)C)n(CCO)c(=O)c1n2C	Pf growth 96h inconclusive (no result: Pf growth 48h)
O=C(COc1ccc(Br)cc1)NCc1cn2ccccc2n1	none
CCC(=O)C1CCCN(C(=O)c2ccc3nc(-c4cccc(OC)c4)oc3c2)C1 (stereo unspecified)	Pf growth 96h inconclusive, Shiga toxin inh 69, CHX counter 45
COc1c(O[C@H]2O[C@@H](CO)[C@@H](O)[C@@H](O)[C@@H]2O)cc2c(c1OC)-c1ccc(SC)c(=O)cc1[C@H](NC(C)=O)CC2	none (no result: NS1 inh, Shiga toxin inh, SARS PLpro yeast, CHX counter)
CC(C)[C@H](NC(=O)c1ccc(Cl)cc1)C(=O)OCC(=O)N1CCN(c2ccccc2)CC1	none (no result: Pf growth 48h, NS1 inh, Pf growth 96h, Shiga toxin inh, CHX counter)
N#Cc1ccccc1NC(=O)CSc1cn[nH]n1	none
O=C(Nc1ccc(N2CCCC2)cc1)C(c1ccccc1)c1ccccc1	Pf growth 96h 4.65µM (no result: Pf growth 48h)
CC(=O)Nc1ccc(-c2csc(NCCc3ccccc3)n2)cc1	Pf growth 48h inconclusive, CHX counter 21
COc1cccc(Cn2cc(C)cc(NC(=O)NCc3ccccc3)c2=O)c1	Pf growth 96h inconclusive, CHX counter 15 (no result: Shiga toxin inh)
CC(=O)Nc1cccc(NC(=O)CSc2nc3c(c(=O)n(C)c(=O)n3C)n2C)c1	none
c1ccc2c(c1)CC1CNCc3cccc(c31)S2 (stereo unspecified)	Pf growth 48h inconclusive, Pf growth 96h 10µM
Cn1c2ccccc2c2cc(C(=O)N3CCOCC3)sc21	CHX counter 21
Cc1csc(C(=O)NCC(=O)NNC(=O)c2cccc(Cl)c2)c1	none
COC(=O)c1sc(-c2ccc(C(C)(C)C)cc2)cc1NC(=O)CCC(=O)O	Shiga toxin inh 64, CHX counter 27
CN(C)C(CNC(=O)c1cccc(S(=O)(=O)N2CC3(C)CC2CC(C)(C)C3)c1)c1ccco1 (stereo unspecified)	Pf growth 48h inconclusive
COc1ccc(NC(=O)[C@@H]2CCCN2C(=O)[C@@H]2Cc3ccccc3CN2C(=O)OC(C)(C)C)cc1	Pf growth 48h 12µM, Pf growth 96h 12µM
Cc1onc(-c2ccccc2Cl)c1C(=O)N1CCCCCC1	Pf growth 96h inconclusive
O=C(O/N=C\c1ccc(N2CCOCC2)c([N+](=O)[O-])c1)c1ccccc1Cl	none
Cc1cccn2c(=O)c3cc(S(=O)(=O)c4ccc(F)cc4)c(=N)n(Cc4ccco4)c3nc12	Pf growth 48h 10µM, Pf growth 96h 15µM
CCCS(=O)(=O)n1nc(-c2ccc(OC)cc2OC)cc1N	NS1 inh inconclusive, Pf growth 96h inconclusive
COC(=O)C1=C(C)N=c2s/c(=C3\C(=O)Nc4ccccc43)c(=O)n2C1c1ccccc1 (stereo unspecified)	none
CS(=O)(=O)c1cccc(C(=O)Nc2ccc(-c3nc4ccccc4[nH]3)cc2)c1	Pf growth 48h inconclusive, NS1 inh inconclusive, Pf growth 96h inconclusive
Cc1ccc(-c2nc3ccccc3s2)cc1NC(=O)c1cc(-n2cnnc2)ccc1Cl	Shiga toxin inh 85.5, CHX counter 38.4
Cc1cccc(N2CC(C(=O)NCc3ccco3)CC2=O)c1C (stereo unspecified)	none (no result: NS1 inh, Shiga toxin inh, CHX counter)
Cc1ccc(/C=C2/Sc3ccc(C(=O)NCc4ccccn4)cc3NC2=O)cc1	Pf growth 96h inconclusive
CCOC(=O)C1CCCN(c2ncnc3c2cnn3-c2cccc(C)c2)C1 (stereo unspecified)	Pf growth 96h inconclusive, Shiga toxin inh 118, CHX counter 41
COc1ccc(CNC(=O)Nc2cccs2)cc1OC	NS1 inh inconclusive, Pf growth 96h inconclusive
S=C(NCCc1ccccn1)NC1CC2CCC1C2 (stereo unspecified)	Pf growth 96h inconclusive, CHX counter 27

High-throughput results from PubChem BioAssay.
